# Experimental data from ChEMBL document CHEMBL4296182, “CO-ADD screening of NIH NCI Diversity Set V”.
# For part of these data: Entries with a potency or affinity are not part of this list.
# Tests used:
# [1] = system: Staphylococcus aureus; experiment: Antibacterial activity against Staphylococcus aureus MRSA ATCC 43300 (CO-ADD:GP_020); MIC in CAMBH media using NBS plates, by Resazurin F(560/590); type: functional; conditions: Concentration 20 uM, ASSAY_TEST Inhibition of Bacterial Growth, detection method Resazurin, Fluorescence (ex560/em590), MEDIA CAMHB, plate type 384well, CORNING #3640, time 18 hr
# [2] = system: Acinetobacter baumannii; experiment: Antibacterial activity against Acinetobacter baumannii ATCC 19606 (CO-ADD:GN_034); MIC in CAMBH media using NBS plates, by Resazurin F(560/590); type: functional; conditions: Concentration 20 uM, ASSAY_TEST Inhibition of Bacterial Growth, detection method Resazurin, Fluorescence (ex560/em590), MEDIA CAMHB, plate type 384well, CORNING #3640, time 18 hr
# [3] = system: Escherichia coli; experiment: Antibacterial activity against Escherichia coli ATCC 25922 (CO-ADD:GN_001); MIC in CAMBH media using NBS plates, by Resazurin F(560/590); type: functional; conditions: Concentration 20 uM, ASSAY_TEST Inhibition of Bacterial Growth, detection method Resazurin, Fluorescence (ex560/em590), MEDIA CAMHB, plate type 384well, CORNING #3640, time 18 hr
# [4] = system: Klebsiella pneumoniae; conditions: Concentration 20 uM; ASSAY_TEST Inhibition of Bacterial Growth; detection method Absorption (OD600); MEDIA CAMHB; plate type 384well; NBS; CORNING #3640; time 18 hr
# [5] = system: Candida albicans; conditions: 20 µM
# [6] = system: Cryptococcus neoformans; conditions: Concentration 20 uM; ASSAY_TEST Inhibition of Fungal Growth; detection method Resazurin; Absorption (OD600-OD570); plate type 384well; NBS; CORNING #3640
SMILES,Inhibition [1] [%],Inhibition [2] [%],Inhibition [3] [%],Inhibition [4] [%],Inhibition [5] [%],Inhibition [6] [%]
O=C(O)/C=C\C(=O)Nc1nccs1,6.29,-13.11,4.99,25.17,0.91,-1.21
Cc1ccccc1OCC(O)CN1CCN(c2ccc(Cl)cc2)CC1 (centres undefined),16.79,7.24,2.66,7.5,0.11,-12.08
O=C(CN1CCOCC1)N1CCOCC1,15.46,-15.04,7.84,3.48,-1.35,-8.59
c1ccc(-c2nc(-c3nccc4ccccc34)oc2-c2ccccc2)cc1,-13.7,-4.32,-16.8,-4.05,15.1,12.09
CCSc1ncc(CO)c(N)n1,4.68,-13.15,2.64,10.1,0.06,1.67
O=C1c2ccccc2C(O)(c2ccccc2)N1c1ccncc1 (centres undefined),8.72,-12.43,4.92,13.13,2.44,-3.79
Clc1ccccc1-c1nc(-c2ccncc2)no1 [PIFEXOLE],2.18,-11.63,7,9.18,12.7,-16.63
CSc1nc(O)c(Nc2cccc(Cl)c2)c(O)n1,7.02,14.23,-1.67,7.49,0,16.48
O=C(c1ccc(Cl)nc1)c1cccs1,-3.15,14.95,-2.66,4.42,2.35,-1.99
Cc1nc2nc(C(F)(F)F)[nH]c2nc1C,10.93,9.55,-5.58,7.77,3.03,-5.2
CCOc1ccc(NC(=O)C2CCCN(C)C2)cc1 (centres undefined),8.6,6.87,-2.25,20.11,9.11,-4.92
C[C@@H]1C[C@H]2OC(=O)[C@@]3(C)CCC[C@@](C)([C@@H]23)[C@@]1(O)CCc1ccoc1,-8.43,-3.35,-14.05,4.6,-0.12,-1.32
Nc1nc(N)nc(C2C=CCCC2)n1 (centres undefined),1.35,-5.4,16.17,16.96,0.09,-8.05
COc1ccc(OCC(O)CN2CCN(c3ccc(Cl)cc3)CC2)cc1 (centres undefined),-0.5,8.48,10.52,5.97,-0.41,-11.59
CCNc1nc(NC(C)C)nc(-c2ccncc2)n1,6.99,-1.34,9.95,10,1.8,-10.92
N=C1OC(c2ccccc2)C(O)=C1O (centres undefined),0.33,-10.5,6.34,8.48,7.04,-2.61
COc1ccc2nc(-c3ccc(Cl)cc3)cc(C(=O)O)c2c1,-2.13,-6.37,6.47,11.49,35.6,-9.35
CC(=O)c1cc2c(cc1C)CCCC2(C)C,18.6,-15.87,11.58,0.53,-0.44,-7.49
Cn1ncc2c(Nc3ccccc3Cl)nc(Cl)nc21,11.91,12.64,1.79,7.78,7.2,-6.78
